PubChem BioAssay AID1159580 (chemical genetic matrix, 2015)
Several values for one entry are separate records, joined by “and”; a condition that tells them apart may be missing. Equal values may be shown once. Out of some 5,500 compounds screened, about 2,000 (36%) were called active. Another 18% or so got no clear call; they are omitted. Cut-off read from the data, not from the text of the source: active = normalized growth mostly below about 0.91 (no sharp cut-off); inconclusive = no clear call, values can overlap the other calls; inactive = mostly above about 0.92. This is one part of the list.

Test: chemical genetic growth profiling, strain panel (AID 1159580);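 note: tested at 20 µM; growth read once vehicle control cultures reached saturation at 30 °C; 1 = growth at the plate median or of vehicle wells; lower values mean less growth of the strain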
Conditions: growth OD
[1] = S. cerevisiae deletion strains, locus YBR021W, strain FUR4, stronger effect = lower value
[2] = S. cerevisiae deletion strains, locus YBR229C, strain ROT2, stronger effect = lower value
[3] = S. cerevisiae deletion strains, locus YCL029C, strain bik1, stronger effect = lower value
[4] = S. cerevisiae deletion strains, locus YDL035C, strain GPR1, stronger effect = lower value
[5] = S. cerevisiae deletion strains, locus YDL074C, strain BRE1, stronger effect = lower value
[6] = S. cerevisiae deletion strains, locus YDL101C, strain DUN1, stronger effect = lower value
[7] = S. cerevisiae deletion strains, locus YDL134C, strain PPH21, stronger effect = lower value
[8] = S. cerevisiae deletion strains, locus YDL185W, strain tfp1, stronger effect = lower value
[9] = S. cerevisiae deletion strains, locus YDL192W, strain arf1, stronger effect = lower value
[10] = S. cerevisiae deletion strains, locus YDR101C, strain arx1, stronger effect = lower value
[11] = S. cerevisiae deletion strains, locus YDR162C, strain NBP2, stronger effect = lower value
[12] = S. cerevisiae deletion strains, locus YDR318W, strain mcm21, stronger effect = lower value
[13] = S. cerevisiae deletion strains, locus YDR388W, stronger effect = lower value
[14] = S. cerevisiae deletion strains, locus YDR502C, strain sam2, stronger effect = lower value
[15] = S. cerevisiae deletion strains, locus YER110C, stronger effect = lower value
[16] = S. cerevisiae deletion strains, locus YER155C, strain BEM2, stronger effect = lower value
[17] = S. cerevisiae deletion strains, locus YER167W, strain BCK2, stronger effect = lower value
[18] = S. cerevisiae deletion strains, locus YGL078C, strain dbp3, stronger effect = lower value
[19] = S. cerevisiae deletion strains, locus YGL086W, strain mad1, stronger effect = lower value
[20] = S. cerevisiae deletion strains, locus YGL248W, strain PDE1, stronger effect = lower value
[21] = S. cerevisiae deletion strains, locus YGR135W, strain pre9, stronger effect = lower value
[22] = S. cerevisiae deletion strains, locus YGR252W, strain gcn5, stronger effect = lower value
[23] = S. cerevisiae deletion strains, locus YHR030C, strain SLT2, stronger effect = lower value
[24] = S. cerevisiae deletion strains, locus YHR079C, strain IRE1 (second series), stronger effect = lower value
[25] = S. cerevisiae deletion strains, locus YHR094C, strain hxt1, stronger effect = lower value
[26] = S. cerevisiae deletion strains, locus YHR129C, strain ARP1, stronger effect = lower value
[27] = S. cerevisiae deletion strains, locus YHR200W, strain rpn10, stronger effect = lower value
[28] = S. cerevisiae deletion strains, locus YIL066C, strain RNR3, stronger effect = lower value
[29] = S. cerevisiae deletion strains, locus YIL073C, strain SPO22, stronger effect = lower value
[30] = S. cerevisiae deletion strains, locus YIL125W, strain kgd1, stronger effect = lower value
[31] = S. cerevisiae deletion strains, locus YIR030C, strain dcg1, stronger effect = lower value
[32] = S. cerevisiae deletion strains, locus YJL095W, strain BCK1, stronger effect = lower value
[33] = S. cerevisiae deletion strains, locus YJL134W, strain LCB3, stronger effect = lower value
[34] = S. cerevisiae deletion strains, locus YJL168C, strain set2, stronger effect = lower value
[35] = S. cerevisiae deletion strains, locus YJL187C, strain SWE1 (second series), stronger effect = lower value
[36] = S. cerevisiae deletion strains, locus YJR043C, strain POL32, stronger effect = lower value
[37] = S. cerevisiae deletion strains, locus YJR075W, strain HOC1, stronger effect = lower value
[38] = S. cerevisiae deletion strains, locus YKL009W, strain mrt4, stronger effect = lower value
[39] = S. cerevisiae deletion strains, locus YKL068W, stronger effect = lower value
[40] = S. cerevisiae deletion strains, locus YKL085W, strain MDH1 (second series), stronger effect = lower value
[41] = S. cerevisiae deletion strains, locus YKL085W, strain MDH1, stronger effect = lower value
[42] = S. cerevisiae deletion strains, locus YKL190W, strain CNB1, stronger effect = lower value
[43] = S. cerevisiae deletion strains, locus YKR001C, strain vps1, stronger effect = lower value
[44] = S. cerevisiae deletion strains, locus YLR039C, strain RIC1, stronger effect = lower value
[45] = S. cerevisiae deletion strains, locus YLR058C, strain SHM2, stronger effect = lower value
[46] = S. cerevisiae deletion strains, locus YLR102C, strain apc9, stronger effect = lower value
[47] = S. cerevisiae deletion strains, locus YLR268W, strain sec22, stronger effect = lower value
[48] = S. cerevisiae deletion strains, locus YLR330W, strain CHS5, stronger effect = lower value
[49] = S. cerevisiae deletion strains, locus YLR371W, strain rom2, stronger effect = lower value
[50] = S. cerevisiae deletion strains, locus YLR418C, strain cdc73, stronger effect = lower value
[51] = S. cerevisiae deletion strains, locus YML016C, strain PPZ1, stronger effect = lower value
[52] = S. cerevisiae deletion strains, locus YML032C, strain rad52, stronger effect = lower value
[53] = S. cerevisiae deletion strains, locus YML124C, strain tub3, stronger effect = lower value
[54] = S. cerevisiae deletion strains, locus YMR078C, strain ctf18, stronger effect = lower value
[55] = S. cerevisiae deletion strains, locus YMR223W, strain ubp8, stronger effect = lower value
[56] = S. cerevisiae deletion strains, locus YMR307W, strain GAS1, stronger effect = lower value
[57] = S. cerevisiae deletion strains, locus YNL067W, strain RPL9B, stronger effect = lower value
[58] = S. cerevisiae deletion strains, locus YNL153C, strain GIM3, stronger effect = lower value
[59] = S. cerevisiae deletion strains, locus YNL233W, strain BNI4, stronger effect = lower value
[60] = S. cerevisiae deletion strains, locus YNL250W, strain rad50, stronger effect = lower value
[61] = S. cerevisiae deletion strains, locus YNL271C, strain bni1, stronger effect = lower value
[62] = S. cerevisiae deletion strains, locus YNL298W, strain CLA4, stronger effect = lower value
[63] = S. cerevisiae deletion strains, locus YNL307C, strain MCK1, stronger effect = lower value
[64] = S. cerevisiae deletion strains, locus YNR052C, strain pop2, stronger effect = lower value
[65] = S. cerevisiae deletion strains, locus YOL006C, strain TOP1, stronger effect = lower value
[66] = S. cerevisiae deletion strains, locus YOL012C, strain htz1
[67] = S. cerevisiae deletion strains, locus YOL147C, strain pex11, stronger effect = lower value
[68] = S. cerevisiae deletion strains, locus YOR061W, strain CKA2, stronger effect = lower value
[69] = S. cerevisiae deletion strains, locus YOR069W, strain VPS5, stronger effect = lower value
[70] = S. cerevisiae deletion strains, locus YOR136W, strain idh2, stronger effect = lower value
[71] = S. cerevisiae deletion strains, locus YOR144C, strain elg1, stronger effect = lower value
[72] = S. cerevisiae deletion strains, locus YOR184W, strain ser1, stronger effect = lower value
[73] = S. cerevisiae deletion strains, locus YOR316C, strain cot1, stronger effect = lower value
[74] = S. cerevisiae deletion strains, locus YPR119W, strain clb2, stronger effect = lower value
[75] = S. cerevisiae deletion strains, locus YPR141C, strain kar3, stronger effect = lower value
[76] = S. cerevisiae deletion strains, locus YPR163C, strain tif3, stronger effect = lower value
[77] = S. cerevisiae deletion strains, locus YPR167C, strain met16, stronger effect = lower value
[78] = S. cerevisiae deletion strains, strain wtn01, stronger effect = lower value

Measured: normalized growth

CC(=O)OC1CC[C@@]2(C)C(CC[C@]3(C)C2CCC2C4CC(C)(C)CCC4(C(=O)O)CC[C@]23C)C1(C)C (some centres not stated)
inactive: [1] 1.02 | [2] 0.998 | [3] 0.968 | [4] 1.06 | [5] 1.05 | [6] 0.985 | [7] 1.03 | [8] 0.934 | [9] 1.01 | [10] 1.02 | [11] 1.01 | [12] 0.993 | [13] 0.975 | [14] 0.999 | [15] 0.971 | [16] 0.985 | [17] 0.998 | [18] 0.974 | [19] 1.01 | [20] 1.04 | [21] 0.972 | [22] 1.05 | [23] 1.01 | [24] 0.975 | [25] 0.978 | [26] 1.03 | [27] 0.999 | [28] 1.01 | [29] 0.986 | [30] 0.979 | [31] 0.974 | [32] 1.03 | [33] 0.994 | [34] 0.977 | [35] 1.01 | [36] 1.07 | [37] 1 | [38] 0.966 | [39] 1.02 | [40] 1.01 | [41] 1.01 | [42] 0.996 | [43] 1.01 | [44] 1.11 | [45] 1.02 | [46] 0.973 | [47] 0.998 | [48] 0.996 | [49] 0.968 | [50] 1.02 | [51] 1 | [52] 0.987 | [53] 0.991 | [54] 0.968 | [55] 0.976 | [56] 1.25 | [57] 0.989 | [58] 0.998 | [59] 1.03 | [60] 0.92 | [61] 0.995 | [62] 0.992 | [63] 1.01 | [64] 0.992 | [65] 1.25 | [66] 1.01 | [67] 0.979 | [68] 1 | [69] 1 | [70] 0.983 | [71] 0.989 | [72] 1.08 | [73] 0.964 | [74] 0.951 | [75] 0.975 | [76] 0.985 | [77] 0.99 | [78] 1.01

C[C@@H]1OC(O[C@H]2[C@H](O)[C@@H](O)[C@H](OC[C@H]3O[C@@H](OC(=O)[C@]45CCC(C)(C)CC4C4=CCC6[C@@]7(C)CC[C@H](OC8OC[C@H](O)[C@H](O)[C@H]8OC8O[C@@H](C)[C@H](O)[C@@H](O)[C@H]8O)[C@@](C)(CO)C7CC[C@@]6(C)[C@]4(C)CC5)[C@H](O)[C@@H](O)[C@@H]3O)O[C@@H]2CO)[C@H](O)[C@H](O)[C@H]1O (some centres not stated)
inactive: [1] 0.991 | [2] 0.987 | [3] 0.985 | [4] 1 | [5] 0.99 | [6] 0.992 | [7] 1.02 | [8] 0.97 | [9] 0.985 | [10] 0.995 | S. cerevisiae deletion strains, locus YDR150W, strain NUM1, stronger effect = lower value 0.998 | [11] 1.02 | [12] 0.993 | [13] 0.986 | [14] 0.99 | S. cerevisiae deletion strains, locus YEL061C, strain CIN8, stronger effect = lower value 0.993 | [15] 0.986 | [16] 0.989 | [17] 1 | [18] 0.985 | [19] 1.01 | [20] 0.991 | [21] 0.993 | S. cerevisiae deletion strains, locus YGR229C, strain SMI1, stronger effect = lower value 1.01 | [22] 0.987 | [23] 0.997 and 1.02 | [24] 0.993 | S. cerevisiae deletion strains, locus YHR079C, strain IRE1, stronger effect = lower value 1.01 | [25] 0.996 | [26] 0.99 | [27] 0.997 | [28] 1 | [29] 0.993 | [30] 0.983 | [31] 1 | [32] 1.01 and 0.985 | [33] 0.991 | [34] 0.991 | [35] 0.997 | [36] 1.02 | S. cerevisiae deletion strains, locus YJR066W, strain TOR1, stronger effect = lower value 0.967 | [37] 1.02 | [38] 0.968 | [39] 0.98 | [40] 1 | [41] 1 | [42] 0.995 | [43] 0.984 | [44] 1.04 | [45] 0.988 | [46] 0.993 | S. cerevisiae deletion strains, locus YLR113W, strain HOG1, stronger effect = lower value 0.992 | S. cerevisiae deletion strains, locus YLR262C, strain YPT6, stronger effect = lower value 1.03 | [47] 0.992 | [48] 0.989 | S. cerevisiae deletion strains, locus YLR342W, strain FKS1 (second series), stronger effect = lower value 1.01 | [49] 0.986 | [50] 0.992 | [51] 0.987 | [52] 0.986 | [53] 0.991 | [54] 0.985 | [55] 0.98 | S. cerevisiae deletion strains, locus YMR263W, strain SAP30, stronger effect = lower value 1.01 | [56] 1.06 | [57] 1.01 | S. cerevisiae deletion strains, locus YNL128W, strain TEP1, stronger effect = lower value 0.994 | [58] 1.02 | S. cerevisiae deletion strains, locus YNL183C, strain NPR1, stronger effect = lower value 0.983 | [59] 1 | [60] 0.971 | [61] 0.987 | [62] 0.993 | [63] 0.989 | [64] 0.978 | [65] 0.946 | [66] 0.966 | [67] 0.997 | [68] 0.984 | [69] 0.991 | [70] 0.979 | [71] 0.997 | [72] 1.01 | S. cerevisiae deletion strains, locus YOR231W, strain MKK1, stronger effect = lower value 0.983 | [73] 0.983 | S. cerevisiae deletion strains, locus YPL055C, strain LGE1, stronger effect = lower value 1.02 | S. cerevisiae deletion strains, locus YPL241C, strain CIN2, stronger effect = lower value 0.997 | S. cerevisiae deletion strains, locus YPL256C, strain CLN2, stronger effect = lower value 1.04 | [74] 0.991 | [75] 0.982 | [76] 0.994 | [77] 0.985 | [78] 1 | S. cerevisiae strains, strain wild type, stronger effect = lower value 0.994
